What all share (type): functional
The test system of experiment [1] is Plasmodium falciparum. Nature of the experiment: GSK_TCMDC: Inhibition of Plasmodium falciparum 3D7 in whole red blood cells, using parasite LDH activity as an index of growth. Test compounds present at 2uM.
The test system of experiment [2] is Plasmodium falciparum. Briefly: GSK_TCMDC: Inhibition of Plasmodium falciparum Dd2 in whole red blood cells, using parasite LDH activity as an index of growth. Test compounds present at 2uM.
Another experiment deals with HepG2. Nature of the experiment: GSK_TCMDC: Percent inhibition of human HepG2 cell line. Test compounds present at 10uM.

By Inhibition is commonly meant the share of the control response that was lost under treatment. Read a high Inhibition as a response far below the control.

On to `NC1CCN(c2nc(NCCc3ccc(O)cc3)nc(NCc3ccccc3-c3ccc(C(F)(F)F)cc3)n2)CC1.O=C(O)C(F)(F)F`, for which the Inhibition with Plasmodium falciparum [1] came out at 100%; in the experiment on Plasmodium falciparum [2], 72%; in the experiment on HepG2 it was 18%.

Take `c1ccc(C2CCC(N3CCC(N4CCN(c5ccccc5)CC4)CC3)CC2)cc1` (configuration not stated): the Inhibition in the experiment on Plasmodium falciparum [1] worked out at 97%; with Plasmodium falciparum [2] it was 34%; in the experiment on HepG2, 6%.

Consider `COc1ccc2ncc(C)c(CCN3CCC(NCc4ccc5c(n4)NC(=O)CS5)CC3)c2c1.Cl`, for which the values for the Inhibition in the experiment with Plasmodium falciparum [1], in the experiment with Plasmodium falciparum [2] and with HepG2 were 100%, 53% and 14%, respectively.

On to `Br.CCCCC(NCC)c1ccc(OCCOc2ccc(C(CCCC)NCC)cc2)cc1` (configuration not stated), for which the Inhibition with Plasmodium falciparum [1] came to 100%; with Plasmodium falciparum [2], 99%; in the experiment on HepG2, 100%.

Regarding `O=C(CSc1cccc[n+]1[O-])c1ccc(Cc2ncc(C(F)(F)F)cc2Cl)s1`, the Inhibition is recorded as 99% in the experiment with Plasmodium falciparum [1], 0% in the experiment on Plasmodium falciparum [2] and 13% with HepG2.

As for `CCC(=O)c1ccc(-c2ccc(=O)n(CC(=O)N(CCN(CC)CC)Cc3ccc(-c4ccc(C(F)(F)F)cc4)cc3)n2)cc1`, the Inhibition came to 98% with Plasmodium falciparum [1], 67% in the experiment with Plasmodium falciparum [2] and 91% in the experiment with HepG2.

For the compound `O=C(O)C(F)(F)F.O=[N+]([O-])c1cccc(CNCC2CCN(CC3CCCCC3)CC2)c1`, the Inhibition with Plasmodium falciparum [1] was 90%; with Plasmodium falciparum [2], 14%; in the experiment with HepG2, 11%.

`Cc1cc(O)nc(NC#N)n1`: the Inhibition in the experiment on Plasmodium falciparum [1] stood at 99%; in the experiment with Plasmodium falciparum [2], 3%; with HepG2, 8%.

On to `CCCCOC(=O)c1ccc(NC(=O)Nc2ccc(Cn3ncc(N4CCCNCC4)c(Cl)c3=O)cc2)cc1.O=C(O)C(F)(F)F`, for which the Inhibition in the experiment on Plasmodium falciparum [1] amounted to 92%; with Plasmodium falciparum [2], 74%; with HepG2 it was 2%.

With `Cc1cccc2nc(-c3cccc(-c4ccc(NC(=O)Cc5ccon5)cc4)c3)[nH]c12`, the values for the Inhibition with Plasmodium falciparum [1], with Plasmodium falciparum [2] and in the experiment with HepG2 were 87%, 38% and 34%, respectively.

Turning to `Cc1cc(C(F)(F)F)n2nc(C3CCN(Cc4cc(C)c(O)c(C)c4)C3)cc2n1.O=C(O)CC(O)(CC(=O)O)C(=O)O` (configuration not stated), the Inhibition in the experiment with Plasmodium falciparum [1] stood at 98%; in the experiment on Plasmodium falciparum [2], 99%; in the experiment on HepG2, 34%.

For `CCCOc1cc(OCCC)cc(-c2ccc(C(=O)Nc3ccc4ccc(C)nc4c3)c(=O)[nH]2)c1`, the Inhibition in the experiment on Plasmodium falciparum [1] was 100%; in the experiment on Plasmodium falciparum [2], 76%; in the experiment on HepG2 it was 11%.

For the compound `Cc1ncc([N+](=O)[O-])n1CCOC(=O)NC(Nc1ccc(Br)cc1)C(Cl)(Cl)Cl` (configuration not stated), the Inhibition with Plasmodium falciparum [1] is reported as 99%; with Plasmodium falciparum [2], 100%; in the experiment with HepG2, 0%.

Regarding `COc1ccc(S(=O)(=O)NC2CCN(c3ccc(C(F)(F)F)cc3NC(=O)OCC(C)C)CC2)cc1`, the Inhibition with Plasmodium falciparum [1] is on record as 85%; in the experiment on Plasmodium falciparum [2], 13%; with HepG2, 19%.

For the compound `Cc1noc(-c2ccc3c(c2)CCN(CCC2CCC(NC(=O)/C=C/c4cccc(Cl)c4)CC2)CC3)n1.Cl` (configuration not stated), the Inhibition is on record as 86% in the experiment on Plasmodium falciparum [1], 24% in the experiment on Plasmodium falciparum [2] and 37% in the experiment on HepG2.

Turning to `COc1cc(CNC[C@@H](O)[C@H](Cc2ccccc2)NC(=O)c2cc(OC(C)C)cc(N3CCCS3(=O)=O)c2)cc(OC)c1.Cl`, the Inhibition in the experiment with Plasmodium falciparum [1] is recorded as 97%; in the experiment with Plasmodium falciparum [2], 72%; in the experiment with HepG2 it was 0%.

In the case of `COc1ccc(CCN(C)CCCOc2ccc(NC(=O)COc3cccc4sc5ccccc5c(=O)c34)cc2)cc1OC`, the Inhibition is given as 94% in the experiment on Plasmodium falciparum [1], 90% in the experiment with Plasmodium falciparum [2] and 99% with HepG2.

For `Cc1cc(NC(=O)c2ccsc2)ccc1OC1CCN(Cc2ccc(F)cc2)CC1.O=C(O)C(F)(F)F`, the Inhibition with Plasmodium falciparum [1] was 83%; in the experiment on Plasmodium falciparum [2] it was 47%; in the experiment with HepG2, 9%.

Turning to `COc1cccc(C=NN=c2cc(C)[nH]c3ccccc23)c1`, the Inhibition with Plasmodium falciparum [1] is recorded as 100%; in the experiment on Plasmodium falciparum [2], 46%; in the experiment with HepG2 it was 16%.

On to `Cc1cc(C2CCN(CCCCNC(=O)c3ccc(-c4ccc(C(F)(F)F)cc4)cc3)CC2)c(C)cc1OCC#N`, for which the Inhibition in the experiment with Plasmodium falciparum [1] turned out to be 100%; in the experiment on Plasmodium falciparum [2], 58%; with HepG2, 40%.

As for `Nc1cccc(CNCc2cccc(-c3ccc(-c4nc5cc(C(F)(F)F)ccc5[nH]4)cc3)c2)c1.O=C(O)C(F)(F)F`, the Inhibition in the experiment on Plasmodium falciparum [1] was found to be 100%; in the experiment with Plasmodium falciparum [2], 98%; in the experiment on HepG2, 6%.

As for `CS(=O)(=O)c1ccc(CCNCc2ccc(-c3ccc(CN(C(=O)c4cccc(C#N)c4)C4CCN(Cc5ccccc5)CC4)cc3)nc2)cc1.O=C(O)C(F)(F)F`, the Inhibition in the experiment with Plasmodium falciparum [1] was 96%; with Plasmodium falciparum [2], 56%; with HepG2, 20%.

As for `COCC(=O)N(Cc1ccccc1-c1cccc(CNCc2ccc3c(c2)OCO3)c1)C1CCN(Cc2ccccc2)CC1.O=C(O)C(F)(F)F`, the Inhibition in the experiment with Plasmodium falciparum [1] is listed as 94%; in the experiment on Plasmodium falciparum [2], 72%; in the experiment with HepG2, 33%.

As for `COc1ccc(NC(=O)CCNc2cc(C)nc(NCc3ccccc3C)n2)cc1.O=C(O)C(F)(F)F`, the Inhibition with Plasmodium falciparum [1] is recorded as 94%; in the experiment on Plasmodium falciparum [2] it was 61%; in the experiment on HepG2 it was 7%.

As to `COc1ccc(-c2cccc(NC(=O)c3cccc(Cl)c3)c2)cc1CN1CCCN(C)CC1.O=C(O)C(F)(F)F`, the values for the Inhibition in the experiment on Plasmodium falciparum [1], in the experiment with Plasmodium falciparum [2] and in the experiment with HepG2 were 100%, 99% and 20%, respectively.

Consider `CCn1c(CN2CCC(C)CC2)nc2cc(NC(=O)c3cccs3)ccc21`, for which the results for the Inhibition in the experiment on Plasmodium falciparum [1], in the experiment on Plasmodium falciparum [2] and with HepG2 were 91%, 95% and 40%, respectively.

`CCOC(=O)c1cn(CC)c2cc(F)c(OC3CC4CCC3(C)C4(C)C)cc2c1=O` (configuration not stated): the Inhibition came out at 91% with Plasmodium falciparum [1], 70% with Plasmodium falciparum [2] and 0% with HepG2.

As for `Cl.N#Cc1ccc(CCNc2nccc(-c3cccc(CN4CCNCC4)c3)n2)cc1`, the Inhibition with Plasmodium falciparum [1] is listed as 83%; with Plasmodium falciparum [2], 0%; in the experiment with HepG2 it was 5%.

Consider `CCCCCCNC(=N)c1ccc2[nH]c(-c3ccc(O)cc3)nc2c1.Cl`, for which the Inhibition stood at 100% in the experiment on Plasmodium falciparum [1], 99% in the experiment with Plasmodium falciparum [2] and 0% in the experiment on HepG2.

As for `CC(C)(C)NCCN(Cc1ccc(-c2ccc(C(F)(F)F)cc2)cc1)C(=O)Cn1c(SCc2ccc(F)cc2)nc(=O)c2c1CCC2.O=C(O)C(O)C(O)C(=O)O`, the results for the Inhibition with Plasmodium falciparum [1], in the experiment on Plasmodium falciparum [2] and in the experiment on HepG2 were 97%, 84% and 64%, respectively.

On to `Cc1csc(-c2ncc(OC[C@@H](N)Cc3ccccc3)cc2-c2ccc3[nH]nc(C)c3c2)c1.O=C(O)C(F)(F)F`, for which the Inhibition was 98% in the experiment on Plasmodium falciparum [1], 35% with Plasmodium falciparum [2] and 48% with HepG2.

As to `COc1cc(NC(=O)c2cccs2)c(C(=O)NCc2ccc(C)cc2)cc1OC`, the figures for the Inhibition in the experiment with Plasmodium falciparum [1], in the experiment with Plasmodium falciparum [2] and with HepG2 were 93%, 88% and 3%, respectively.

Consider `COc1ccc2nccc([C@@H](O)CN3CCC(NCc4ccc5c(c4)NC(=O)C(C)S5)CC3)c2c1.O=C(O)C(=O)O` (some centres not stated), for which the Inhibition in the experiment on Plasmodium falciparum [1] is 99%; with Plasmodium falciparum [2], 72%; in the experiment with HepG2 it was 7%.

Take `N#Cc1cccc(C(=O)NC2CCN(CCCCCNC(=O)/C=C/c3ccc(Cl)c(Cl)c3)CC2)c1`: the Inhibition is given as 100% in the experiment with Plasmodium falciparum [1], 0% with Plasmodium falciparum [2] and 11% in the experiment with HepG2.

In the case of `CCCc1cc(N2CCC(N3CCCC3)CC2)nc(Nc2ccc(Cl)cc2)n1`, the figures for the Inhibition in the experiment on Plasmodium falciparum [1], in the experiment on Plasmodium falciparum [2] and in the experiment on HepG2 were 96%, 9% and 29%, respectively.

For the compound `COc1cc2c(cc1OCCN1CCC(N3CCCCC3)CC1)N(C(=O)/C=C/c1ccccc1OC(F)(F)F)CC2.Cl`, the Inhibition is recorded as 100% with Plasmodium falciparum [1], 93% in the experiment on Plasmodium falciparum [2] and 64% in the experiment with HepG2.

On to `Br.CC(CCON1C(N)=NC(N)=NC1(C)C)c1ccc(Cl)c(Cl)c1` (configuration not stated), for which the Inhibition with Plasmodium falciparum [1] turned out to be 98%; with Plasmodium falciparum [2], 97%; in the experiment on HepG2, 60%.

`CCOc1cc(C(=O)NCCCN2CCN(c3cccc(Cl)c3)CC2)ccc1-c1nc2cc(Cl)c(F)cc2[nH]1`: the Inhibition stood at 96% with Plasmodium falciparum [1], 19% with Plasmodium falciparum [2] and 16% in the experiment on HepG2.

Turning to `CCOC(=O)c1ccc(NC(=O)Nc2cccc(-c3cccc(-c4nc5ccccc5[nH]4)c3)c2)cc1`, the results for the Inhibition in the experiment with Plasmodium falciparum [1], in the experiment on Plasmodium falciparum [2] and with HepG2 were 100%, 99% and 76%, respectively.

The values above are taken from ChEMBL document CHEMBL1157539, “Thousands of chemical starting points for antimalarial lead identification” (Nature, 2010).
